# Shiga toxin inh: blocks Shiga toxin action in Vero cells; Vero cells, Shiga toxin protein synthesis inhibition reporter; 9.2% of 290,000 active; inhibition, % at 38.7 µM; in the data active means inhibition mostly above about 28%, no sharp cut-off; inactive means mostly below about 43%; further: 0% is about no effect
# Pf growth 48h: inhibits P. falciparum growth in the first generation, 48 h; P. falciparum luciferase growth in erythrocytes, 48 h; Potency, µM (doses to about 28.7 µM), without a hit: top-dose activity change, negative = inhibition, most hits filed as inhibitors; 5.9% of 310,000 active; AID 504832; active means well fitted inhibition curve with a large enough effect; inconclusive means small, poorly fitted or top-dose-only effect, or another doubt; inactive means no such curve, though single readings can be large or run the other way; further: potency means the concentration at half of the fitted maximal effect; on the % scale 0 is the no-effect control and ±100 the full control effect
#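 Luciferase-expressing parasites in RBCs, 2% Hct / 0.1% parasitemia final; RPMI 1640 + 0.5% Albumax; 37 C, 5% CO2, one generation; luminescence read-out, lower signal = inhibition.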
# SARS PLP yeast: SARS-CoV PLP inhibition in yeast | S. cerevisiae expressing SARS-CoV PLpro, growth rescue | Potency, µM (highest dose often 32.9 µM), for the others: at the top dose activity, positive = growth rescue, usual class: activators | 0.19% of 330,000 active; further: potency means the concentration at half of the fitted maximal effect; 0% is about no effect; nearly all actives have a fitted effect of over 55% in size
# Cycloheximide cs: affects cycloheximide protein synthesis inhibition readout, counter-screen; max response, %; cell reporter, cycloheximide protein synthesis inhibition counterscreen; 12% of 300,000 active; in the data active means max response mostly above about 13%, no sharp cut-off; inactive means mostly below about 14%; further: read at 38.3 µM for the half of the compounds with a filed dose; 0% is about no effect
# Pf growth 96h: inhibits malaria parasite growth, 96 h; P. falciparum luciferase reporter growth, 96 h; 6.9% of 320,000 active; Potency, µM (top dose mostly 28.7 µM), inactives show top-dose activity change, negative = inhibition, usual class: inhibitors; active means well fitted inhibition curve with a large enough effect; inconclusive means small, poorly fitted or top-dose-only effect, or another doubt; inactive means no such curve, though single readings can be large or run the other way; further: potency means the concentration at half of the fitted maximal effect; on the % scale 0 is the no-effect control and ±100 the full control effect
#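 Readout is luminescence from an integrated firefly luciferase in P. falciparum. Red cells, 2% hematocrit and 0.05% parasitemia final, were cultured with compound through two parasite generations (96 hours) at 37 C, 5% CO2.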
# NS1 inh: influenza NS1 inhibition | Potency, µM (doses to about 46.1 µM), for inactives: at the top dose activity, positive = more growth | 0.4% of 270,000 active | AID 2326; further: potency means the concentration at half of the fitted maximal effect; actives are rising curves; nearly all actives have a fitted effect of over 50% in size
#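 Read-out: OD600 growth recovery of NS1-expressing budding yeast. Cells grown overnight at 30C in -URA glucose medium, washed, resuspended and diluted 1:100 in 2% galactose assay medium, pH 6.0. Same strain lacking NS1 served as positive control.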
# The depositor's hits bear a star; ? = inconclusive; . = not tested or not shown; + = active, no number. Rows were chosen to be rich in hits. Some 21% of all compounds tested hit in one or more screens of this group. Unless noted, the call rests on the fitted dose curve.
SMILES,Shiga toxin inh,Pf growth 48h,SARS PLP yeast,Cycloheximide cs,Pf growth 96h,NS1 inh
O=C(C[n+]1ccccc1)N/N=C/c1cc(Br)cc(Br)c1O,-1,?,-3%,-1,?,-102%
Cc1nc(Nc2ccc(Cl)cc2Cl)sc1C(=O)Nc1ccccc1,-7,?,-60%,-1,12µM*,5%
CC(=O)c1c(C)[nH]c(C(=O)NC2CCCCC2)c1C,16,0%,-1%,16*,-4%,-5%
N#C/C(=C/c1ccc2c(c1)OCO2)C(=O)Nc1ccc(O)cc1,54,0%,-1%,49*,?,9%
FC(F)(F)c1cc(-c2ccco2)nc(N2CCN(Cc3ccccc3)CC2)n1,-14,?,-13%,-4,?,3%
CC(=O)NS(=O)(=O)c1ccc(NC(=O)c2ccccn2)cc1,11,-13%,0%,-1,30%,.
CC(C)(C)c1ccc(C(=O)NC(=O)CSc2n[nH]c(N)n2)cc1,.,14%,-2%,.,61%,.
O=C(COc1c(Cl)cccc1Cl)NN1C(=O)CSC1=S,-8,23%,2%,-2,66%,.
COc1ccc2c(=O)c3c(=O)n(Cc4ccco4)c(-c4cc(OC)c(OC)c(OC)c4)nc3oc2c1,14,1.9µM*,-32%,1,1.7µM*,2%
Cc1c(NC(=O)c2ccco2)cccc1-c1nc2cccnc2s1,31,?,-13%,16*,?,-40%
CC(C)C(NS(=O)(=O)c1c(Cl)cccc1Cl)C(=O)OCC(=O)c1c[nH]c2ccccc12 (stereo not drawn),-5,4.1µM*,-14%,-2,4.7µM*,-30%
O=C(NC1CCCCC1)C(c1ccccc1)N1CCCC1 (stereo not drawn),-1,5%,7%,1,90%,-2%
O=C(CCn1c(=O)c2ccccc2n(Cc2ccccc2)c1=O)NC1CCN(Cc2ccccc2)CC1,0,?,-6%,-3,8.3µM*,-9%
O=C(/C=C/c1cccc([N+](=O)[O-])c1)OC1CCCCC1=O (stereo not drawn),-2,10%,1%,-1,9%,.
Cc1nc(N2CCN(S(=O)(=O)c3ccccc3C#N)CC2)c2c(-c3ccccc3)csc2n1,.,10µM*,2%,.,?,.
O=C(CCc1c[nH]c2ccccc12)Nc1ncccc1O,16,54%,-4%,16*,35%,-18%
c1ccc2c(c1)ncn2CCCOc1ccc2c(c1)CCC2,98*,.,2%,19*,13µM*,-93%
O=C(CCCOc1ccc(Cl)cc1Cl)N1CCC2(CC1)OCCO2,34,18%,-2%,17*,.,-6%
CCCCNCCOCCOc1ccccc1-c1ccccc1,16,10µM*,-6%,-3,?,1%
CC(=O)OC1c2c(ccc3ccc(=O)oc23)OC(C)(C)C1OC(=O)CC(C)C (stereo not drawn),-20,0%,-31%,-5,?,-51%
Cc1cc(C)c2nc(C)cc(Nc3ccc(C(=O)N(C)C)cc3)c2c1,-15,?,0%,-3,4%,2%
CCC(=O)Nc1ccc(NC(=O)CSc2nnnn2C(C)C)cc1,-12,13%,8%,1,-9%,5%
COc1ccccc1-c1ccc(=O)n(CC(=O)NCc2cccs2)n1,40*,42%,3%,26,4%,.
COc1ccc2c(c1)-c1c(sn(-c3ccc(OC)c(OC)c3)c1=S)C(C)(C)N2,-15,?,-3%,-2,10µM*,-13%
CC(=O)Nc1ccc2nc(SCC(=O)Nc3ccc(N4CCOCC4)c(Cl)c3)sc2c1,98*,35%,5%,69*,4%,-11%
SMILES,Shiga toxin inh,Pf growth 48h,SARS PLP yeast,Cycloheximide cs,Pf growth 96h,NS1 inh
O=C(/C=C/c1c(F)cccc1Cl)c1ccc(O)cc1,58*,4%,-1%,24*,?,-81%
COc1ccc(CCNC(=O)COc2ccc(S(=O)(=O)NC3CCCCC3)cc2Cl)cc1OC,-10,12µM*,15%,-1,10%,-14%
COc1ccc2c(c1)CC/C(=C\c1ccc(C)o1)C2=O,91*,11%,-6%,56*,59%,-12%
C=CC[C@H](CC(=O)N(CCO)Cc1ccccc1)C(=O)NCCOC(=O)[C@@H](CC=C)CC(=O)OC(C)(C)C,.,.,5%,.,.,.
O=C(O)c1ccnc(SCC(=O)c2ccccc2)c1,-3,11%,18%,-2,-25%,11%
COc1ccc(CCNC(=O)c2coc(=O)c(Br)c2)cc1,71*,5%,1%,26*,0%,2%
COc1cc(C(=O)Nc2nnc(CC(=O)N3CCOCC3)s2)cc(OC)c1OC,7,17%,1%,-5,?,-1%
CC(=O)Nc1ccc2c(c1)nc(CCN1CCC(C)CC1)n2C,-4,.,15%,4,11%,6%
CC(C)(C)N=Cc1cc(-c2ccccc2)sc1O,71*,.,-2%,38*,?,-8%
Cc1ccc(OCCC(=O)OCC(=O)N2c3ccccc3CC2C)cc1 (stereo not drawn),12,?,.,-4,0%,-53%
COc1ccc(C2/C=C\CN(S(=O)(=O)CC34CCC(CC3=O)C4(C)C)CC(=O)N2Cc2ccc(F)cc2)cc1 (stereo not drawn),-4,.,.,-4,.,.
CC1=C(C)/C(=N\OS(=O)(=O)c2ccc(C)cc2)C=CC1=O,-6,?,-83%,-9,-1%,-40%
COc1ccc(/C=C2\Oc3cc(OCC(=O)N4CC(O)C[C@H]4C(=O)O)ccc3C2=O)cc1OC (stereo partly drawn),-2,21%,6%,-3,-29%,17%
CCCCN1CCCCC1C(=O)Nc1c(C)cccc1C (stereo not drawn),.,-2%,.,.,1%,.
COc1ccccc1C(=O)NNC1=C(C(=O)C(F)(F)F)CCC1,84*,-1%,0%,17*,3%,20%
O=C(COc1ccc(S(=O)(=O)NC2CCCCC2)cc1Cl)Nc1ccc2c(c1)OCO2,7,.,-13%,-2,10µM*,-2%
Cc1cc(-c2nnc3sc(C4CCCCC4)nn23)n[nH]1,-4,.,-5%,-2,?,-1%
CC1CCN(c2ccc(NC(=O)c3ccc(Br)o3)cc2)CC1,65*,-7%,3%,28*,?,2%
CCOC(=O)c1c(C)nc(C)c(C(=O)OCC)c1-c1ccc(OC)cc1,15,?,1%,4,?,3%
COc1ccc(CN2CCN(Cc3cccc(F)c3)CC2)cc1OC,-10,11%,-3%,-4,29%,4%
CCOc1ccc(NC(=O)Nc2ccc3nccnc3c2)cc1,29,-22%,-5%,4,?,-21%
CCN1CCc2c(OCC(=O)Nc3ccc(C)cc3)cccc2C1=O,-22,-20%,4%,-1,-18%,1%
CC(=O)Nc1nc(-c2ccc(Br)s2)cs1,63*,-47%,9%,25*,.,-9%
CC(=O)N(NC(=O)c1ccc(C)cc1)C1CC(=O)N(c2ccccc2Cl)C1=O (stereo not drawn),-12,-4%,6%,-3,-14%,2%
CCOCCCNC(=O)COC(=O)/C=C/c1ccc(S(=O)(=O)N2CCc3ccccc32)cc1,-3,-18%,0%,-1,-22%,-3%
